High-throughput results deposited in PubChem by Sanford-Burnham Center for Chemical Genomics.
Sampled rows, rich in hits. Any-hit rate of the full collection: about 3.1%.
PPC-1+TRAIL kill: PPC-1 cancer cell killing with TRAIL present; cell killing (% activity), % at 4 µM or 5 µM; 220,000 compounds, 0.41% hits; PPC-1 cells + TRAIL, ATPLite viability luminescence;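 active = cell killing above 50% in the first pass at 4 µM, then a duplicate retest at 5 µM averaging 50% or more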
TRAIL sens C8: caspase-8 TRAIL sensitization; NB7+C8 cells + TRAIL, ATPlite viability luminescence; inhibition (viability loss, TRAIL sensitization), % at 10 µM; 360,000 compounds, 1% hits;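 active = compounds causing at least 50% loss of cell viability in the single-dose screen, relative to plate controls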
KKLEB tox: CF airway cell cytotoxicity counter-screen; KKLEB CF airway cells viability, ATPlite luminescence, overnight; hits give low values; cells stimulated with P. aeruginosa culture filtrate; AID 602141; 360,000 compounds, 0.36% hits; activity change (cytotoxicity), % at 5 µM;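 active = corrected activity change at or below -50% at 5 µM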
CF NFkB block: blocks PAF-induced NF-kB reporter in cystic fibrosis cells; AID 588850; 360,000 compounds, 0.86% hits; inhibition, % at 5 µM; KKLEB NF-kB-GFP reporter, GFP fluorescence overnight;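 active = at least 50% inhibition at 5 µM, scaled per plate between neutral and stimulator controls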;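 note: PAF is a Pseudomonas aeruginosa culture filtrate used as stimulus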
Peg3 promoter: reduces Peg3 promoter-driven luciferase expression in HeLa; HeLa PEG-Prom luciferase reporter, luminescence, overnight; inhibition, % at 20 µM; 360,000 compounds, 1.7% hits; AID 588405;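 active = inhibition of at least 50% at 20 µM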
HIF-2a inh: blocks HIF-2a reporter activity | 786-0 RCC cells HIF-2a reporter, luciferase luminescence, overnight | inhibition, % at 18.8 µM | 360,000 compounds, 0.72% hits;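 active = inhibition of the luminescence signal of 40% or more relative to plate controls, in a single-dose primary screen at 18.75 µM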
CF NFkB conf: CF NF-kB inhibition confirmation, single concentration. 1,300 compounds, 64% hits. inhibition, % at 5 µM. KKLEB CF airway cells, PAF-induced NF-kB-GFP fluorescence, overnight. AID 602472. shares compounds with CF NFkB block; in the data active = inhibition above about 40%;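 note: stimulus PAF is a Pseudomonas aeruginosa filtrate and not platelet activating factor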
Mdm2 MdmX conf: confirmation of inhibitors of human Mdm2/MdmX interaction, set 2. AID 504601. 740 compounds, 99% hits. shares compounds with HIF-2a inh. SaOS-2 split-luciferase Mdm2/MdmX complementation, luminescence. inhibition, % at 8 µM;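 active = mean inhibition of the luminescence signal across two replicates at or above 26 percent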
HIF-2a inh conf: HIF-2a inhibition, single concentration confirmation; AID 651580; shares compounds with HIF-2a inh; inhibition, % at 18.8 µM; 786-0 RCC cells, HIF-2a luciferase reporter luminescence, overnight; 1,800 compounds, 56% hits;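 active = mean inhibition across four replicates of at least 40 percent at the single tested concentration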
HIF-1a cs: counter-screen for HIF-2a inhibitors: HIF-1a inhibition in MiaPaCa-2 cells | shares compounds with HIF-2a inh | inhibition, % at 18.8 µM | AID 651589 | MiaPaCa-2 HIF-1a luciferase reporter, desferoxamine, overnight | 1,800 compounds, 72% hits;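 active = mean inhibition of the reporter signal across four replicates at the single tested dose of 50% or more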
A number is an active result; – = inactive; · = not tested or not shown.

SMILES	PPC-1+TRAIL kill	TRAIL sens C8	KKLEB tox	CF NFkB block	Peg3 promoter	HIF-2a inh	HIF-2a inh conf	HIF-1a cs	others
CN(C)C(=O)O/N=C(\N)COc1ccc(C(C)(C)C)cc1	–	90	–	–	107	60	–	–	Mdm2 MdmX conf=103
COc1ccc(Oc2cc(NC(=O)c3nn(C)cc3[N+](=O)[O-])cc([N+](=O)[O-])c2)cc1	–	88	–	59	104	94	·	·	CF NFkB conf=108;Mdm2 MdmX conf=84
NNCc1ccccc1	·	–	–	–	–	–	·	·
COc1cc(C2c3cc4c(cc3CC3COC(=O)C32)OCO4)cc(OC)c1OC (stereo not given)	·	–	–	–	–	–	·	·
C=C1C(=O)[C@@]23C[C@H]4[C@@H]5[C@@]6(C)CCC[C@@]57[C@@H]2[C@@H](O)[C@@H]1C[C@H]3[C@H]7N4C6	·	–	–	74	93	69	·	·	Mdm2 MdmX conf=101
CN1CCCN(C(=O)COc2ccccc2Br)CC1	·	–	–	–	–	–	·	·
O=c1[nH]c2ccccc2n1C1CCN(C(c2cc3ccccc3o2)c2nnnn2-c2ccc3c(c2)OCCO3)CC1 (stereo not given)	·	86	–	80	98	–	·	·	CF NFkB conf=106
C=C1C(=O)OC2CC(C)C3C=CC(=O)C3(C)C(O)C12 (stereo not given)	·	86	-62	96	106	86	94	100
NC(=O)c1c(Br)n(C2OC(CO)C(O)C2O)c2ncnc(N)c12 (stereo not given)	·	–	–	61	–	–	·	·	CF NFkB conf=61
CCCC1CCCCC12C(=O)NC(=O)NC2=O (stereo not given)	·	–	–	–	–	–	·	·
FC(F)(F)c1ccc(NC2=NCCCS2)cc1	·	–	–	–	–	–	·	·
CC1CCC[C@H](O)CCCCCc2cc(O)cc(O)c2C(=O)O1 (stereo not given in full)	–	–	–	–	–	–	·	·
C=C1C(=O)O[C@@H]2C[C@@H](C)[C@@H]3C4OC4C(=O)[C@@]3(C)[C@@H](O)[C@H]12 (stereo not given in full)	–	–	–	92	96	88	95	104
CC1CCOC(=O)C=CC=CC(=O)OC2CC3OC4C5OC5(C)C(O)CC4(COC(=O)C1O)C2(C)C31CO1 (stereo not given)	·	69	–	90	99	67	56	103
NC(=Nc1ccccc1)NN=Cc1c[nH]c2ccccc12	·	–	–	67	–	–	·	·	CF NFkB conf=55
Cc1ccc(CN2Cc3ccc(Br)cc3-n3nncc3C2)cc1	·	–	–	–	–	–	·	·
CN(C)CC(C(=O)Cc1ccccc1)c1ccccc1 (stereo not given)	·	63	–	59	101	97	–	106	CF NFkB conf=–
CNc1cc(Cl)c2nonc2c1[N+](=O)[O-]	–	–	–	84	107	95	93	106	CF NFkB conf=–
CC(C)COC(=O)N1Cc2ccccc2-n2nncc2C1	·	–	–	–	–	–	·	·
C=C1C(=O)O[C@H]2C[C@@H](C)[C@@H]3C=CC(=O)[C@@]3(C)C[C@H]12	–	·	·	·	·	·	·	·	Mdm2 MdmX conf=103
C[C@H]1CCC/C=C/C2C[C@H](O)CC2[C@H](O)/C=C/C(=O)O1 (stereo not given in full)	–	–	–	81	55	68	·	·	Mdm2 MdmX conf=103
BrCC(Br)(Br)Br	·	–	–	–	–	–	·	·
CCOc1cc2c(cc1OCC)-n1cccc1C(c1ccc(C(C)C)cc1)NC2 (stereo not given)	·	–	–	–	–	–	·	·
C[C@H]1CCC[C@@H](O)CCC/C=C/c2cc(O)cc(O)c2C(=O)O1	–	–	–	51	64	–	·	·	CF NFkB conf=46
CC1CCC/C=C/C2CC(O)CC2C(O)/C=C/C(=O)O1 (stereo not given)	57	–	-60	79	60	46	–	78	Mdm2 MdmX conf=103
SMILES	PPC-1+TRAIL kill	TRAIL sens C8	KKLEB tox	CF NFkB block	Peg3 promoter	HIF-2a inh	HIF-2a inh conf	HIF-1a cs	others
CCN(CC(=O)Nc1ccc(NC(C)=O)cc1)C(=O)CSC(c1ccccc1)c1ccccc1	·	–	–	–	–	–	·	·
N#Cc1c(Br)n(C2OC(CO)C(O)C2O)c2ncnc(N)c12 (stereo not given)	·	–	–	73	61	–	·	·	CF NFkB conf=84
CCCC[C@@H](C)C[C@@H](C)C(=O)N(C)[C@@H](CC(C)C)C(=O)N[C@H](C(=O)N(C)[C@H](C(=O)N1C[C@@H](O)C[C@H]1C(=O)N1C(=O)C=C[C@@H]1C)C(C)C)C(C)OC(C)=O (stereo not given in full)	·	89	-88	84	92	53	·	·	Mdm2 MdmX conf=100
CN1C(=O)C(c2ccc([N+](=O)[O-])cc2[N+](=O)[O-])C(=O)N(C)C1=O	·	–	–	–	–	–	·	·
C[C@H]1[C@@H](OS(=O)(=O)O)C[C@@H]2C[C@H]([C@@H](O)c3cc(=O)[nH]c(=O)[nH]3)NC3=NC[C@H]1N32	·	–	–	76	97	54	–	105
CCN1CCN(C(=O)COc2ccc3oc4c(c3c2)CCCC4)CC1	·	–	–	–	–	–	·	·
O=S1(=O)N(Cc2ccc(F)cc2)CCCN1Cc1ccccc1Cl	·	–	–	–	–	–	·	·
COc1ccc(C(c2nnnn2-c2ccc(OC)cc2)N2CCC(n3c(=O)[nH]c4ccccc43)CC2)cc1 (stereo not given)	·	–	–	92	68	–	·	·	CF NFkB conf=90
C[C@@H]([C@@H](O)c1ccccc1)N(C)C(=O)Cc1ccccc1	·	–	–	–	–	–	·	·
C[C@H]1CCC[C@H](O)CCCCCc2cc(O)cc(O)c2C(=O)O1	–	–	–	–	–	–	·	·
Oc1ccc(Br)cc1CN1CCN(c2ccccc2)CC1	–	–	–	62	–	–	·	·	CF NFkB conf=–
